# Screens from PubChem.
# Hits are enriched below; roughly 19% of the tested compounds scored in any of these assays.
# HT1080 IDH1KD tx: qHTS for induction of synthetic lethality in tumor cells producing 2HG: qHTS for the HT-1080-IDH1KD cell line | HT-1080 IDH1 knockdown viability, ATP luminescence, 48 h | Potency, µM (top dose mostly 46.1 µM), for inactives: at the top dose activity, negative = toxicity, most hits filed as cytotoxic | actives 2% (n = 360,000);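 note: potency is the fitted concentration of half-maximal effect; 0% = DMSO wells and -100% = cell-free medium wells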
#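 CellTiter-Glo luminescence after 48 h compound exposure at 37 degrees C of IDH1-knockdown HT-1080 cells in 5% FBS RPMI. %Activity scaled between DMSO wells and cell-free media wells, with curves fitted and assigned curve classes.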
# TDP1 cell noCPT: qHTS for Inhibitors of human tyrosyl-DNA phosphodiesterase 1 (TDP1): qHTS in cells in absence of CPT; DT40 Tdp1-/- hTDP1 cells, no CPT, ATP luminescence, 48 h; Potency, µM (top dose mostly 46.2 µM), for inactives: at the highest dose activity change, negative = growth inhibition, hits mostly inhibitors; actives 15% (n = 420,000); AID 686978, 2013; note: potency is the fitted concentration of half-maximal effect; nearly all actives have a fitted effect of over 55% in size
#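 Luminescent ATP content (CellTiter-Glo) served as the growth readout. Knockout chicken DT40 cells expressing human TDP1 were exposed to compounds without camptothecin for a minimum 48 hr at 37 °C.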
# TDP1 cell CPT: qHTS for Inhibitors of human tyrosyl-DNA phosphodiesterase 1 (TDP1): qHTS in cells in presence of CPT; chicken DT40 Tdp1-/-;hTDP1 cells + 20 nM CPT, ATP luminescence, 48 h; Potency, µM (highest dose often 46.2 µM), without a hit: top-dose activity change, negative = growth inhibition, most hits filed as inhibitors; actives 12% (n = 420,000); note: potency is the fitted concentration of half-maximal effect; nearly all actives have a fitted effect of over 55% in size
#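 Chicken DT40 Tdp1-/- cells complemented with human TDP1, 400 cells/well, exposed to compounds plus 20 nM camptothecin for at least 48 h at 37 C; viability read as ATP content by CellTiter-Glo luminescence.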
# HT1080NT lethal: qHTS for induction of synthetic lethality in tumor cells producing 2HG: qHTS for the HT-1080-NT fibrosarcoma cell line | actives 1.6% (n = 360,000) | Potency, µM (doses to about 46.1 µM), for the others: top-dose activity, negative = less viability, actives largely listed as cytotoxic | AID 686970, 2013 | HT-1080-NT fibrosarcoma viability, CellTiter-Glo ATP luminescence, 48 h;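 note: NT is the 2HG producing partner of a matched IDH1 knockdown line; potency is the fitted concentration of half-maximal effect; 0% = DMSO-treated cells and -100% = media-only wells without cells; nearly all actives have a fitted effect of over 55% in size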
#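 Fibrosarcoma NT cells, 750 per well in 5% FBS RPMI, were exposed to compound for 48 hours. Viability: CellTiter-Glo luminescence.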
# IL-1B inflam inh: qHTS for Inhibitors of Inflammasome Signaling: IL-1-beta AlphaLISA Primary Screen; actives 4.7% (n = 360,000); THP-1 LPS/ATP IL-1B secretion, AlphaLISA, 16 h; stronger effect = lower value; AID 743279, 2014; activity change, % at 57.5 µM; in the data active = activity change below about -50%; inconclusive = mostly about -30% to -49%
#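 Secreted IL-1B measured by AlphaLISA bead assay after 16 h compound exposure of THP-1 cells; compounds (final up to 57.5 uM) added 1 h before LPS (250 ng/mL) and ATP (1.25 mM) stimulation; lower signal means less secretion.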
# * marks the source's active call; other numbers are inactive results; ? = inconclusive; nt = not tested or not shown; ! = not active in a repeat; [ ] = another dose, or the depositor's remark. Unless noted, calls come from the whole dose curve; as a rule, active = well fitted curve in the direction sought with a large enough effect; inconclusive = small, poorly fitted or top-dose-only effect, or another doubt; inactive = no such curve, though single readings can be large; an effect the other way counts as inactive or inconclusive. Unless noted, % is set by controls: 0 for no effect and ±100 for the full control effect.
SMILES,HT1080 IDH1KD tx,TDP1 cell noCPT,TDP1 cell CPT,HT1080NT lethal,IL-1B inflam inh
Cc1cc(S(=O)(=O)N2CCOCC2)ccc1OCC(=O)Nc1ccc(Br)cc1F,-1.3%,1.1%,9.3%,16.4%,17.5
Cc1ccc(CN2CCOCCS2(=O)=O)cc1,nt,?,-24.7%,nt,nt
Cc1cccc(NC(=O)CSc2nc(-c3cccc(C)c3)nc3c2Cc2c(CO)cnc(C)c2O3)c1,nt,-28.9%,?,nt,nt
Cc1nnc(SCC(=O)N(C)C2CCCCC2)s1,4.1%,-0.9%,-7.8%,28.6%,3.1
CCN(c1ccccc1)S(=O)(=O)c1ccc(C(=O)Nc2ccccn2)cc1,0.6%,?,20.6µM*,-2.7%,-3.5
Nc1nc(N)c2cc(Sc3cccc(C(F)(F)F)c3)ccc2n1,5.8µM*,1.3µM*,9.2µM*,5.8µM*,?
CCCCCCN1C[C@H](n2cc(COC(=O)c3ccccc3)nn2)[C@@H](O)C[C@@H]1c1ccccc1,5.1%,23.1µM*,?,1.7%,23.6
Cc1cccc(N2C(=O)N(CC(=O)C(C)(C)C)c3ccccc3S2(=O)=O)c1C,nt,13µM*,14.6µM*,nt,nt
CC(C)(O)CN(C(=O)c1ccc([N+](=O)[O-])cc1)C1CCCC1,19.0%,-1.9%,-3.6%,3.1%,-3.3
COc1cc(/C=N/Nc2cccc(C)c2)ccc1OC(=O)c1ccco1,3.2%,-3.0%,-10.9%,-26.4%,-7.8
COc1ccc(N2CCN(C(=O)c3sc4nc5n(c(=O)c4c3C)CCC5)CC2)cc1,nt,23.1µM*,?,nt,nt
Cc1n[nH]c(=O)c2c1nnn2Cc1ccccc1Cl,8.7%,-4.0%,9.3%,13.2%,24.4
Cc1ccc(NC(=O)C(=O)NCCc2csc3nc(-c4ccccc4C)nn23)cc1Cl,nt,9.2%,-5.8%,nt,nt
CCCNC(=O)C1(C)CCCN(C(=O)c2ccc(F)c(Cl)c2)C1 (centres undefined),5.8%,-20.4%,-19.2%,26.8%,-13.5
CCN(CC)S(=O)(=O)c1cccc(NC(=O)COC(=O)C2CC3C=CC2C3)c1 (centres undefined),-0.2%,-24.4%,?,-5.2%,1.5
CCOc1ccccc1NC(=O)COc1ccc2ccc(=O)oc2c1,26.2%,1.2%,0.5%,20.2%,-11.7
N=c1n(CCN2CCCCC2)c2ccccc2n1CC(O)c1cccc(Br)c1 (centres undefined),?,16.4µM*,14.6µM*,23.1µM*,-6.2
O=C(Nc1c(Cl)ccc2nsnc12)c1ccc([N+](=O)[O-])o1,-18.1%,?,?,2.6%,-97.9*
COc1ccc([C@H]2/C=C\CN(S(=O)(=O)c3cccc4cccnc34)[C@@H](C)C(=O)N2Cc2ccc(F)cc2)cc1,10.0%,14.6µM*,18.4µM*,0.0%,-9.8
CC(=O)Nc1ccc(Oc2sc(C(=O)c3ccccc3)c(N)c2C#N)cc1,16.4µM*,?,?,?,-59.7*
CCOc1ccc(CNC(=O)C2CCN(C(=O)N3CC(CC)Oc4ccccc43)CC2)cc1 (centres undefined),nt,23.1µM*,14.6µM*,nt,nt
Cc1cccc(C(=O)NCCN2CCCC2)c1,-18.2%,-20.5%,-5.0%,-12.5%,-7.3
Cc1nc(N2CCCCC2)c2c(C)c(C(=O)Nc3ccccc3C(F)(F)F)sc2n1,?,2.91µM*,2.06µM*,-28.6%,-16.2
CN1CCN(C(c2ccc(Cl)cc2)c2cc(Cl)c3cccnc3c2O)CC1 (centres undefined),23.1µM*,16.4µM*,?,?,-64.2*
COc1cc(/C=C/C(=O)OCC(=O)Nc2ccc3c(c2)OCCO3)ccc1O,?,16.4µM*,?,-29.3%,24.1
COc1ccc(C(C)(C)C)cc1NC(=O)c1ccc2ncsc2c1,-14.1%,?,?,-17.7%,-51.3*
